From PubChem BioAssay AID1159580 (chemical genetic matrix, 2015)
Several values for one entry are separate records, joined by “and”; a condition that tells them apart may be missing. Equal entries are not always repeated. Among all 5,500 compounds or so, about 2,000 (36%) were called active. Another 18% or so got no clear call; they are omitted. Cut-off read from the data, not from the text of the source: active = normalized growth mostly below about 0.91 (no sharp cut-off); inconclusive = no clear call, values can overlap the other calls; inactive = mostly above about 0.92. The list shows a part of the results.

Experiment: chemical genetic growth profiling, strain panel (AID 1159580);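 note: tested at 20 µM; growth read once vehicle control cultures reached saturation at 30 °C; 1 = growth at the plate median or of vehicle wells; lower values mean less growth of the strain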
Conditions: S. cerevisiae deletion strains, growth OD

Measured: normalized growth

NC(=O)c1ncn([C@@H]2O[C@H](CO)[C@@H](O)[C@H]2O)n1
inactive: locus YAL013W, strain DEP1, stronger effect = lower value 1 | locus YAL021C, strain ccr4, stronger effect = lower value 1.02 | locus YAL026C, strain drs2, stronger effect = lower value 0.995 | locus YAL030W, strain snc1, stronger effect = lower value 0.998 | locus YBL061C, strain skt5, stronger effect = lower value 0.975 | locus YBR009C, strain hhf1, stronger effect = lower value 0.992 | locus YBR021W, strain FUR4, stronger effect = lower value 0.965 | locus YBR023C, strain chs3, stronger effect = lower value 0.981 | locus YBR171W, strain sec66, stronger effect = lower value 0.993 | locus YBR229C, strain ROT2, stronger effect = lower value 0.993 | locus YBR231C, strain swc5, stronger effect = lower value 0.997 | locus YBR279W, strain paf1, stronger effect = lower value 0.978 | locus YCL011C, strain gbp2, stronger effect = lower value 0.981 | locus YCL016C, strain dcc1, stronger effect = lower value 0.979 | locus YCL029C, strain bik1, stronger effect = lower value 0.981 | locus YCL061C, strain MRC1, stronger effect = lower value 0.983 | locus YCL069W, strain vba3, stronger effect = lower value 0.996 | locus YCR088W, strain abp1, stronger effect = lower value 0.994 | locus YDL005C, strain med2, stronger effect = lower value 0.982 | locus YDL035C, strain GPR1, stronger effect = lower value 1.02 | locus YDL040C, strain nat1, stronger effect = lower value 0.978 | locus YDL074C, strain BRE1, stronger effect = lower value 1.04 | locus YDL101C, strain DUN1, stronger effect = lower value 0.998 | locus YDL134C, strain PPH21, stronger effect = lower value 1 | locus YDL185W, strain tfp1, stronger effect = lower value 0.978 | locus YDL192W, strain arf1, stronger effect = lower value 0.98 | locus YDR001C, strain nth1, stronger effect = lower value 0.996 | locus YDR069C, strain doa4, stronger effect = lower value 0.989 | locus YDR101C, strain arx1, stronger effect = lower value 0.993 | locus YDR137W, strain rgp1, stronger effect = lower value 0.97 | locus YDR150W, strain NUM1, stronger effect = lower value 0.988 | locus YDR159W, strain sac3, stronger effect = lower value 0.978 | locus YDR162C, strain NBP2, stronger effect = lower value 0.968 | locus YDR195W, strain ref2 0.979 | locus YDR297W, strain sur2, stronger effect = lower value 0.99 | locus YDR318W, strain mcm21, stronger effect = lower value 0.995 | locus YDR334W, strain swr1, stronger effect = lower value 0.99 | locus YDR335W, strain msn5, stronger effect = lower value 0.991 | locus YDR388W, stronger effect = lower value 0.995 | locus YDR392W, strain spt3, stronger effect = lower value 0.995 | locus YDR502C, strain sam2, stronger effect = lower value 0.992 | locus YEL003W, strain gim4, stronger effect = lower value 0.999 | locus YEL037C, strain rad23, stronger effect = lower value 0.993 | locus YEL061C, strain CIN8 (second series), stronger effect = lower value 0.994 | locus YEL061C, strain CIN8, stronger effect = lower value 0.999 | locus YER015W, strain faa2, stronger effect = lower value 0.988 | locus YER016W, strain bim1, stronger effect = lower value 0.988 | locus YER110C, stronger effect = lower value 0.989 | locus YER111C, strain swi4, stronger effect = lower value 0.996 | locus YER155C, strain BEM2 (second series), stronger effect = lower value 0.989 | locus YER155C, strain BEM2, stronger effect = lower value 0.995 | locus YER167W, strain BCK2, stronger effect = lower value 1.01 | locus YFR010W, strain ubp6, stronger effect = lower value 0.999 | locus YGL078C, strain dbp3, stronger effect = lower value 0.985 | locus YGL086W, strain mad1, stronger effect = lower value 0.997 | locus YGL167C, strain pmr1, stronger effect = lower value 0.983 | locus YGL173C, strain kem1, stronger effect = lower value 0.974 | locus YGL227W, strain vid30, stronger effect = lower value 0.986 | locus YGL240W, strain doc1, stronger effect = lower value 0.984 | locus YGL248W, strain PDE1, stronger effect = lower value 0.996 | locus YGL253W, strain hxk2, stronger effect = lower value 0.982 | locus YGR078C, strain PAC10, stronger effect = lower value 1.02 | locus YGR135W, strain pre9, stronger effect = lower value 0.979 | locus YGR229C, strain SMI1, stronger effect = lower value 1.01 | locus YGR252W, strain gcn5, stronger effect = lower value 0.993 | locus YHR013C, strain ard1, stronger effect = lower value 0.953 | locus YHR027C, strain rpn1, stronger effect = lower value 0.974 | locus YHR030C, strain SLT2, stronger effect = lower value 0.999 and 0.988 | locus YHR079C, strain IRE1 (second series), stronger effect = lower value 1 | locus YHR079C, strain IRE1, stronger effect = lower value 0.98 | locus YHR094C, strain hxt1, stronger effect = lower value 0.981 | locus YHR129C, strain ARP1, stronger effect = lower value 1.01 | locus YHR142W, strain chs7, stronger effect = lower value 0.999 | locus YHR200W, strain rpn10, stronger effect = lower value 0.993 | locus YIL066C, strain RNR3, stronger effect = lower value 0.995 | locus YIL073C, strain SPO22, stronger effect = lower value 0.946 | locus YIL125W, strain kgd1, stronger effect = lower value 0.997 | locus YIR030C, strain dcg1, stronger effect = lower value 0.99 | locus YJL092W, strain hpr5, stronger effect = lower value 0.992 | locus YJL095W, strain BCK1 (second series), stronger effect = lower value 0.987 | locus YJL095W, strain BCK1, stronger effect = lower value 1.02 and 0.977 | locus YJL115W, strain asf1, stronger effect = lower value 0.994 | locus YJL129C, strain trk1, stronger effect = lower value 0.995 | locus YJL134W, strain LCB3, stronger effect = lower value 1 | locus YJL154C, strain vps35, stronger effect = lower value 1.01 | locus YJL164C, strain tpk1, stronger effect = lower value 0.978 | locus YJL166W, strain qcr8, stronger effect = lower value 0.988 | locus YJL168C, strain set2, stronger effect = lower value 1 | locus YJL187C, strain SWE1 (second series), stronger effect = lower value 0.983 | locus YJL187C, strain SWE1, stronger effect = lower value 0.986 | locus YJR043C, strain POL32, stronger effect = lower value 0.977 | locus YJR066W, strain TOR1, stronger effect = lower value 0.959
